According to PubChem BioAssay (Tox21):
A number with no mark means an inactive call. Records with an inconclusive call do not appear. Where a call stands in place of a potency, no number is given. Calls of active or inactive are those of the source. Unless noted, calls follow the shape of the dose curve; as a rule, active = well fitted curve in the direction sought with a large enough effect in the repeat runs; inconclusive = weak or mixed curves; inactive = no such curve, though single readings can be large; an effect the other way counts as inactive or inconclusive.

Key:
[1] = qHTS assay to identify small molecule agonists of the hypoxia (HIF-1) signaling pathway - cell viability counter screen (AID 1224844; calls by dose curve; also: nearly all actives have a fitted effect of over 50% in size; also: potency is read from the fitted curve at half-maximal effect)
Outline: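 CellTiter-Glo luminescence read-out, 30 min RT, taken in the same wells as the beta-lactamase HRE reporter assay; HRE-bla ME-180 cells, 0.5% dialyzed FBS, 17 hr compound treatment at 37C, 5% CO2.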

[2] = qHTS assay to identify small molecule agonists of H2AX (AID 1224845; active = well fitted activation curve with a large enough effect in the signal ratio in the repeat runs, not every such curve was filed as active; the % refers to the signal ratio)
Outline: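 Wild-type CHO-K1 cells plated overnight, then exposed 3 hr at 37C to compounds at 15 concentrations (0.76% DMSO). Lysed, then HTRF anti-pH2AX(S139)-cryptate/anti-H2AX-d2 detection after 24 hr at room temperature; emissions 665 and 620 nm.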

[3] = qHTS assay to identify small molecule agonists of H2AX - cell viability counter screen (AID 1224847; calls by dose curve; also: top concentration of the series differs between compounds; nearly all actives have a fitted effect of over 30% in size)
Outline: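 Wild-type CHO-K1 cells (10% FBS medium) were plated overnight at 37C, exposed to compounds at 15 concentrations for 3 hr at 37C (0.76% DMSO final), and viability was read as CellTiter-Glo luminescence after 30 min at room temperature.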

[4] = qHTS assay to identify small molecule antagonists of the estrogen related receptor (ERR) signaling pathway from Tox21 library (AID 1224848); also: nearly all actives have a fitted effect of over 50% in size
Outline: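 Tox21 10K compounds in DMSO tested for ERR pathway antagonism in NTP's ERR cell line; 18 h, 37 C exposure; ONE-Glo luminescence.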

[5] = qHTS assay to identify small molecule agonists of the estrogen related receptor (ERR) signaling pathway from Tox21 library (AID 1224849; calls by dose curve; also: nearly all actives have a fitted effect of over 15% in size); details: ERR reporter cell line, ONE-Glo luciferase, 18 h; at 92.4 µM (top of the series) unless noted
Outline: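 Luminescence readout (ONE-Glo, 30 min RT) after 18 h compound exposure at 37 C of NTP-supplied ERR reporter cells; cells were plated 6 h before compound addition by pin tool.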

[6] = qHTS RealTime-Glo MT Cell Viability Assay in HepG2 cells - 24 hour (AID 1224867); also: nearly all actives have a fitted effect of over 50% in size
Outline: (§1)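 Viability was tracked continuously by NanoLuc luminescence from prosubstrate reduced by living HepG2 cells, at successive time points over 40 h of compound exposure. Cells with reagent were preincubated 5 h at 37 °C before compound addition.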

[7] = qHTS RealTime-Glo MT Cell Viability Assay in HEK293 cells - 32 hour (AID 1224868); also: top concentration of the series differs between compounds; nearly all actives have a fitted effect of over 50% in size
Outline: (§2)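 Viability tracked continuously by luminescence as live cells reduce a prosubstrate for NanoLuc; HEK293 cells preincubated 5 h, compound-treated at 37 C, and read at 0, 8, 16, 24, 32 and 40 h.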

[8] = A CellTox Green Cytotoxicity Assay to monitor cytotoxicity in HEK293 cells - 0 hour (AID 1224869); also: nearly all actives have a fitted effect of over 50% in size
Outline: (§3)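 Read-out: fluorescence of a cell-impermeant cyanine dye staining DNA of dead cells, proportional to cytotoxicity. HEK293, 600 cells/well with reagent, compound (23 nL DMSO) added after 5 h; reads at 0, 8, 16, 24, 32, 40 h.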

[9] = qHTS RealTime-Glo MT Cell Viability Assay in HepG2 cells - 40 hour (AID 1224870); also: nearly all actives have a fitted effect of over 50% in size
Outline: (§4)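 HepG2 cells mixed with RealTime-Glo MT reagents (NanoLuc plus cell-permeant prosubstrate) were seeded at 600 cells/well, incubated 5 h at 37 C/5% CO2, then pinned with compounds in DMSO; nonlytic luminescence tracked viability during 40 h treatment.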

[10] = A CellTox Green Cytotoxicity Assay to monitor cytotoxicity in HEK293 cells - 40 hour (AID 1224871); also: nearly all actives have a fitted effect of over 45% in size; also: potency is read from the fitted curve at half-maximal effect
Outline: as §3

[11] = qHTS RealTime-Glo MT Cell Viability Assay in HEK293 cells - 16 hour (AID 1224872)
Outline: as §2

[12] = qHTS RealTime-Glo MT Cell Viability Assay in HepG2 cells - 8 hour (AID 1224873); also: nearly all actives have a fitted effect of over 55% in size
Outline: as §4

[13] = qHTS RealTime-Glo MT Cell Viability Assay in HEK293 cells - 40 hour (AID 1224874); details: RealTime-Glo luminescence; max response: active compounds read low; also: nearly all actives have a fitted effect of over 50% in size
Outline: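 Luminescence readout at each listed time point; HEK293, 600 cells/well, RealTime-Glo MT reagent added with cells; compounds pinned (23 nL in DMSO) after 5 h at 37 C; continuous culture at 37 C.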

[14] = A CellTox Green Cytotoxicity Assay to monitor cytotoxicity in HEK293 cells - 24 hour (AID 1224875); also: nearly all actives have a fitted effect of over 45% in size; also: potency is read from the fitted curve at half-maximal effect
Outline: as §3

[15] = A CellTox Green Cytotoxicity Assay to monitor cytotoxicity in HepG2 cells - 16 hour (AID 1224876); also: nearly all actives have a fitted effect of over 45% in size
Outline: (§5)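 HepG2, 600 cells/well premixed w/ CellTox Green; 5 h settle, 37 C/5% CO2; pintool cpd add (DMSO); 37 C, 40 h; fluorescence read at 0, 8, 16, 24, 32, 40 h.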

[16] = qHTS RealTime-Glo MT Cell Viability Assay in HepG2 cells - 32 hour (AID 1224877); also: nearly all actives have a fitted effect of over 55% in size
Outline: as §1

[17] = A CellTox Green Cytotoxicity Assay to monitor cytotoxicity in HepG2 cells - 24 hour (AID 1224878); also: nearly all actives have a fitted effect of over 45% in size
Outline: as §5

[18] = A CellTox Green Cytotoxicity Assay to monitor cytotoxicity in HepG2 cells - 40 hour (AID 1224879); also: nearly all actives have a fitted effect of over 40% in size
Outline: as §5

[19] = qHTS assay to identify small molecule agonists of the hypoxia (HIF-1) signaling pathway (AID 1224846; active = well fitted activation curve with a large enough effect in the signal ratio in the repeat runs, not every such curve was filed as active; the % refers to the signal ratio)
Outline: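 Beta-lactamase FRET read-out (CCF4-AM substrate) from ME-180 cells carrying an HRE-driven bla reporter, after 17 hrs compound exposure at 37C/5% CO2. Cells were seeded at 2,000 per well in 0.5% dialyzed FBS medium and preincubated 5 hrs.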

## CC1(C)S[C@@H]2[C@H](NC(=O)C(C(=O)O)c3ccccc3)C(=O)N2[C@H]1C(=O)O (some centres not stated)
[1]
  Potency: inactive
[2]
  Potency: inactive
[3]
  Potency: inactive
[4]
  Potency: inactive
[5]
  activity change, positive = activation: 8.06% [at 42.5 µM]
[6]
  Potency: inactive
[7]
  Potency: inactive
[8]
  Potency: inactive
[9]
  Potency: inactive
[10]
  Potency: inactive
[11]
  Potency: inactive
[12]
  outcome: inactive
[13]
  max response: -0.907%
[14]
  Potency: inactive
[15]
  Potency: inactive
[16]
  Potency: inactive
[17]
  Potency: inactive
[18]
  Potency: inactive

## COc1nc(C)nc(NC(=O)NS(=O)(=O)c2ccccc2OCCCl)n1
[1]
  Potency: inactive
[19]
  outcome: inactive
[3]
  Potency: inactive
[4]
  Potency: inactive
[5]
  activity change, positive = activation: -0.581%
[6]
  Potency: inactive
[7]
  Potency: inactive
[8]
  Potency: inactive
[9]
  Potency: inactive
[10]
  Potency: inactive
[11]
  Potency: inactive
[12]
  outcome: inactive
[13]
  max response: 6.36%
[14]
  Potency: inactive
[15]
  Potency: inactive
[16]
  Potency: inactive
[17]
  Potency: inactive
[18]
  Potency: inactive

## O=c1oc2c(O)c(O)cc3c(=O)oc4c(O)c(O)cc1c4c23
[1]
  activity change, negative = cytotoxicity: 0.799% [at 15.8 µM]
[19]
  activation: -0.716% [at 15.8 µM]
[3]
  activity change, negative = cytotoxicity: 0.906% [at 31.6 µM]
[4]
  activity, negative = inhibition: 4.6% [at 19 µM]
[5]
  activity change, positive = activation: 2.5% [at 19 µM]
[6]
  activity change, negative = cytotoxicity: -9.61% [at 15.8 µM]
[7]
  activity change, negative = cytotoxic: -21.3% [at 15.8 µM]
[8]
  cytotoxicity: 10.4% [at 15.8 µM]
[9]
  activity change, negative = cytotoxic: -12.4% [at 15.8 µM]
[10]
  cytotoxicity increase: 16.8% [at 15.8 µM]
[11]
  activity change, negative = cytotoxicity: -3.75% [at 15.8 µM]
[12]
  viability change, negative = cytotoxic: 0.835% [at 15.8 µM]
[13]
  max response: -22.4%
[14]
  activity change: 21.9% [at 15.8 µM, active compounds read high]
[15]
  cytotoxicity increase: 1.02% [at 15.8 µM]
[16]
  activity change, negative = cytotoxic: -12.3% [at 15.8 µM]
[17]
  cytotoxicity: 4.4% [at 15.8 µM]

## Cc1cc2c(s1)Nc1ccccc1N=C2N1CCN(C)CC1
[1]
  Potency: inactive
[2]
  Potency: inactive
[3]
  Potency: inactive
[4]
  Potency: inactive
[5]
  activity change, positive = activation: -1.9% [at 42.5 µM]
[6]
  Potency: inactive
[7]
  Potency: inactive
[8]
  Potency: inactive
[9]
  Potency: inactive
[10]
  Potency: inactive
[11]
  Potency: inactive
[12]
  outcome: inactive
[13]
  max response: 3.41%
[14]
  Potency: inactive
[15]
  Potency: inactive
[16]
  Potency: inactive
[17]
  Potency: inactive
[18]
  Potency: inactive

## Cc1ccc(C(C)C)cc1O
[1]
  Potency: inactive
[2]
  Potency: inactive
[19]
  outcome: inactive
[3]
  Potency: inactive
[6]
  Potency: inactive
[7]
  Potency: inactive
[9]
  Potency: inactive
[11]
  Potency: inactive
[12]
  outcome: inactive
[13]
  max response: -12%
[14]
  Potency: inactive
[16]
  Potency: inactive

## OCc1c2ccccc2cc2ccccc12
[1]
  Potency: inactive
[3]
  Potency: inactive
[5]
  activity change, positive = activation: -18.3%
[6]
  Potency: inactive
[8]
  Potency: inactive
[9]
  Potency: inactive
[10]
  Potency: inactive
[12]
  outcome: inactive
[14]
  Potency: inactive
[15]
  Potency: inactive
[16]
  Potency: inactive
[17]
  Potency: inactive
[18]
  Potency: inactive

## CC(C)CC(=O)OCc1ccccc1
[1]
  Potency: inactive
[2]
  Potency: inactive
[3]
  Potency: inactive
[6]
  Potency: inactive
[7]
  Potency: inactive
[9]
  Potency: inactive
[10]
  Potency: inactive
[11]
  Potency: inactive
[12]
  outcome: inactive
[13]
  max response: 3.51%
[14]
  Potency: inactive
[15]
  Potency: inactive
[16]
  Potency: inactive
[17]
  Potency: inactive
[18]
  Potency: inactive

## CC1(C)C(=O)N(Cl)C(=O)N1Br
[1]
  Potency: inactive
[2]
  Potency: inactive
[19]
  outcome: inactive
[3]
  Potency: inactive
[6]
  Potency: inactive
[7]
  Potency: inactive
[8]
  Potency: inactive
[9]
  Potency: inactive
[10]
  Potency: inactive
[12]
  outcome: inactive
[13]
  max response: 17%
[14]
  Potency: inactive
[15]
  Potency: inactive
[16]
  Potency: inactive
[18]
  Potency: inactive

## CC1=C(CC(=O)O)c2cc(F)ccc2/C1=C\c1ccc(S(C)(=O)=O)cc1
[1]
  Potency: inactive
[2]
  Potency: inactive
[3]
  Potency: inactive
[4]
  Potency: inactive
[5]
  activity change, positive = activation: 5.91% [at 42.5 µM]
[6]
  Potency: inactive
[7]
  Potency: inactive
[8]
  Potency: inactive
[9]
  Potency: inactive
[10]
  Potency: inactive
[11]
  Potency: inactive
[12]
  outcome: inactive
[13]
  max response: 8.4%
[14]
  Potency: inactive
[15]
  Potency: inactive
[16]
  Potency: inactive
[17]
  Potency: inactive
[18]
  Potency: inactive

## Clc1cccc(-c2cc(Cl)cc(Cl)c2)c1
[1]
  Potency: 53 µM (active)
[4]
  Potency: inactive
[5]
  activity change, positive = activation: -3.25%
[6]
  Potency: inactive
[7]
  Potency: inactive
[8]
  Potency: inactive
[9]
  Potency: inactive
[10]
  Potency: 37.5 µM (active)
[11]
  Potency: inactive
[12]
  outcome: inactive
[13]
  max response: -9.77%
[14]
  Potency: 42.1 µM (active)
[15]
  Potency: inactive
[16]
  Potency: inactive

## O=C(O)CN(CCN(CC(=O)O)CC(=O)O)CCN(CC(=O)O)CC(=O)O
[1]
  activity change, negative = cytotoxicity: -7.94% [at 15.8 µM]
[3]
  activity change, negative = cytotoxicity: 0.16% [at 31.6 µM]
[4]
  activity, negative = inhibition: 11.2% [at 19 µM]
[5]
  activity change, positive = activation: 5.66% [at 19 µM]
[6]
  activity change, negative = cytotoxicity: 0.5% [at 15.8 µM]
[8]
  cytotoxicity: 4.99% [at 15.8 µM]
[9]
  activity change, negative = cytotoxic: 0.22% [at 15.8 µM]
[10]
  cytotoxicity increase: 19.7% [at 15.8 µM]
[12]
  viability change, negative = cytotoxic: -0.356% [at 15.8 µM]
[14]
  activity change: 15.9% [at 15.8 µM, active compounds read high]
[15]
  cytotoxicity increase: 29.9% [at 15.8 µM]
[16]
  activity change, negative = cytotoxic: 0.371% [at 15.8 µM]
[17]
  cytotoxicity: 28.9% [at 15.8 µM]
[18]
  cytotoxicity increase: 29.3% [at 15.8 µM]
